Potency and outcome data for 10 compounds are collected here from PubChem BioAssay (Tox21).

Where “and” joins values, the source holds several entries; their conditions need not be identical. Equal entries are not always repeated. Inconclusive results are not listed. More than one record can exist for a structure, and the calls need not agree. Calls of active or inactive are those of the source. Unless noted, calls follow the shape of the dose curve; as a rule, active = well fitted curve in the direction sought with a large enough effect in the repeat runs; inconclusive = weak or mixed curves; inactive = no such curve, though single readings can be large; an effect the other way counts as inactive or inconclusive.

A short description of assay [1]: qHTS assay to identify small molecule antagonists of the estrogen receptor alpha (ER-alpha) signaling pathway using the BG1 cell line in the presence of 0.1 nM 17-beta-estradiol - cell viability counter screen (AID 1259241). Also: nearly all actives have a fitted effect of over 40% in size. The procedure, abridged:
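Cytotoxicity counter-screen: live-cell protease activity measured by fluorescence (30 min reagent step) in the same wells. Cells were VM7Luc4E2 with endogenous ER-alpha and ERE-driven luciferase, treated 22 hr at 37C alongside 0.1 nM 17beta-estradiol final.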
(Quantitative high-throughput screening tests each substance at several concentrations.)

Assay [2] in a line: qHTS assay to identify small molecule antagonists of the androgen receptor (AR) signaling pathway using the MDA cell line in the presence of 0.5 nM R1881 - cell viability counter screen (AID 1259242). Also: nearly all actives have a fitted effect of over 45% in size. The method in brief:
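R1881 at 0.5 nM final stimulated MDA-kb2 cells during 16 hr compound treatment at 37C. Cytotoxicity read: CellTiter-Fluor fluorescence after 30 min.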

Assay [3] in a line: qHTS assay to identify small molecule phospholipidosis (PLD) inducers (AID 1259344; active = well fitted curve in the direction sought with a large enough effect; an effect the other way counts as inactive or inconclusive). The procedure, abridged: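 HepG2 cells grown on collagen I take up LipidTOX Red while exposed to compound for 24 h; after fixation they are imaged at 20x and pit metrics are extracted.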
Assay [4] is described as follows: qHTS assay to identify small molecule HDAC inhibitors - cell viability counter screen (AID 1259365). Also: nearly all actives have a fitted effect of over 50% in size. Also: potency is read from the fitted curve at half-maximal effect. The method in brief: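 CellTiter-Glo luminescence (30 min, room temperature) reported viability after a 2 h compound exposure at 37 C. Cells: wild-type HCT-116, 1,500 per well, seeded the night before.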
Assay [5] is described as follows: qHTS assay to identify small molecule agonists of the sonic hedgehog signaling (Shh) pathway - cell viability counter screen (AID 1259366). Also: nearly all actives have a fitted effect of over 50% in size. Also: potency is read from the fitted curve at half-maximal effect. The procedure, abridged:
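Cytotoxicity counter screen: CellTiter-Fluor reagent added after 23 h compound exposure, then 1 h at 37C and fluorescence read. Cells were 3T3 Gli1-Luc, seeded 2,000 per well and dosed 4 h post-plating.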

Assay [6] in a line: qHTS assay to identify small molecule antagonists of the sonic hedgehog signaling (Shh) pathway (AID 1259369; calls by dose curve; also: nearly all actives have a fitted effect of over 45% in size; also: potency is read from the fitted curve at half-maximal effect). The procedure, abridged:
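Conditioned medium drives Shh signalling in 3T3Gli1-Luc cells; compounds in DMSO co-applied, 24hr at 37 C, then luciferase luminescence.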

A short description of assay [7]: qHTS assay to identify small molecule agonists of the androgen receptor (AR) signaling pathway in the presence of an antagonist - cell viability counter screen (AID 1259379).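 Also: MDA-kb2 human breast cancer cells carrying an MMTV luciferase reporter; series mostly up to about 92 µM; nearly all actives have a fitted effect of over 25% in size.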 The procedure, abridged: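 A CellTiter-Fluor read-out measured viability of MDA-kb2 reporter cells (MMTV promoter with AR and GR response elements). Treatment: nilutamide 3.0uM final with compounds at 15 concentrations, 16 hr, 37C, 0% CO2.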

A short description of assay [8]: qHTS assay to identify small molecule agonists of the estrogen receptor beta (ER-beta) signaling pathway - cell viability counter screen (AID 1259380). Also: nearly all actives have a fitted effect of over 30% in size. Also: potency is read from the fitted curve at half-maximal effect. The method in brief:
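Cells used were ER-beta-UAS-bla HEK293T in medium with 2% charcoal-stripped FBS. They were treated for 16 hr at 37C. Viability came from CellTiter-Glo luminescence.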

In assay [9] the target is Androgen receptor (Homo sapiens) (UniProt P10275). The assay can be described thus: qHTS assay to identify small molecule agonists of the androgen receptor (AR) signaling pathway in the presence of an antagonist (AID 1259381; calls by dose curve; also: nearly all actives have a fitted effect of over 15% in size). The procedure, abridged: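 Using human MDA-kb2 cells with an MMTV promoter–luciferase construct (AR and GR response elements), agonist activity is scored under 3.0uM nilutamide (final) co-treatment; 16hr incubation, 37C, luminescence readout via ONE-Glo.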

The nature of assay [10]: qHTS assay to identify small molecule antagonists of the estrogen receptor beta (ER-beta) signaling pathway - cell viability counter screen (AID 1259382). Also: nearly all actives have a fitted effect of over 55% in size. Also: potency is read from the fitted curve at half-maximal effect. The method in brief: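 Agonist-stimulated (1nM E2) ER-beta-UAS-bla HEK293T cells are incubated with library compounds for 16 hr at 37C. Cell viability is then assessed in the reporter-assay wells by adding CellTiter-Glo and reading luminescence after 30 min.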

The nature of assay [11]: qHTS assay to identify small molecule agonists or antagonists of the thyroid stimulating hormone receptor (TSHR) signaling pathway - wild type cell line counter screen (AID 1259384; calls by dose curve). The procedure, abridged: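 Wild-type HEK293 cells were plated 18 h at 37 C/5% CO2, pin-dosed with compound plus Ro20-1724 medium, held 30 min at room temperature, then given cAMP-d2 and anti-cAMP-cryptate; fluorescence was read after 1 h. Fifteen concentrations, triplicate.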

The target in assay [12] is Thyrotropin receptor (Homo sapiens) (UniProt P16473). The assay can be described thus: qHTS assay to identify small molecule antagonists of the thyroid stimulating hormone receptor (TSHR) signaling pathway (AID 1259385; calls by dose curve; also: nearly all actives have a fitted effect of over 20% in size). The method in brief:
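TSHR-HEK293 cells were plated and held 18 h at 37C/5% CO2, then given compound plus Ro20-1724 and stimulated with TSH at 1.5 ng/mL final. After 30 min at room temperature, cAMP was detected with cAMP-d2/anti-cAMP-cryptate (1 h) by fluorescence.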

The nature of assay [13]: qHTS assay to identify small molecule HDAC inhibitors (AID 1259364).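 Also: wild-type HCT-116 cells with endogenous class I/II HDAC activity; top concentration of the series differs between compounds; nearly all actives have a fitted effect of over 45% in size.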 The method in brief: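 Relative class I and II HDAC activity is taken from the luminogenic signal in HCT-116 cells, with compound exposure 2 hr and reagent development 30 min at room temperature.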
Assay [14] in a line: qHTS assay to identify small molecule antagonists of the sonic hedgehog signaling (Shh) pathway - cell viability counter screen (AID 1259367). Also: nearly all actives have a fitted effect of over 55% in size. The procedure, abridged: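 After a 4 hr settling period, 3T3 Gli1-Luc cells were treated with DMSO-dissolved chemicals and conditioned medium, kept 24 hr at 37C in 5% CO2, and assayed for viability by CellTiter-Fluor fluorescence following 1 hr reagent incubation.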

The nature of assay [15]: qHTS assay to identify small molecule agonists of the sonic hedgehog signaling (Shh) pathway (AID 1259368; calls by dose curve;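 also: NIH/3T3-derived 3T3Gli1-Luc cells carrying a stable Gli1-driven firefly luciferase reporter; series mostly up to about 92 µM; nearly all actives have a fitted effect of over 15% in size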). The method in brief: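 Mouse fibroblast (NIH/3T3) reporter cells with stably integrated Gli1-Luc were treated 24 hr with compound; firefly luciferase luminescence served as the read-out.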
In assay [16] the target is Estrogen receptor beta (Homo sapiens) (UniProt Q92731). The assay can be described thus: qHTS assay to identify small molecule agonists of the estrogen receptor beta (ER-beta) signaling pathway (AID 1259377; active = well fitted activation curve with a large enough effect in the signal ratio in the repeat runs, not every such curve was filed as active; the % refers to the signal ratio). The procedure, abridged:
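Ratiometric beta-lactamase FRET read-out came after 2 h substrate loading at room temperature. It followed 16 h compound treatment at 37C of GripTite HEK293T cells carrying a UAS-bla reporter, plated in 2% charcoal-stripped FBS medium.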

Assay [17] shares this target. The assay can be described thus: qHTS assay to identify small molecule antagonists of the estrogen receptor beta (ER-beta) signaling pathway (AID 1259378; active = well fitted inhibition curve with a large enough effect in the signal ratio in the repeat runs, not every such curve was filed as active; the % refers to the signal ratio). The method in brief:
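ER-beta-UAS-bla HEK293T (GripTite) cells in 2% charcoal-stripped FBS medium were preincubated 6 hr at 37C, dosed with compound, then stimulated with 1 nM E2 (final) for 16 hr; beta-lactamase reporter read by B/G FRET fluorescence after 2 hr substrate loading.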

In assay [18] the target is Estrogen receptor (Homo sapiens) (UniProt P03372). The assay can be described thus: qHTS assay to identify small molecule agonists of the estrogen receptor alpha (ER-alpha) signaling pathway in the presence of an antagonist (AID 1259383; calls by dose curve; also: top concentration of the series differs between compounds; nearly all actives have a fitted effect of over 15% in size). The method in brief:
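Using VM7Luc4E2 cells seeded 24hr before treatment, antagonist ICI-182,780 (10.0nM final) was added, followed by compounds at 15 concentrations. Plates incubated 22hr; ONE-Glo luminescence quantified reporter activity.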

Chain of Thyrotropin receptor (Homo sapiens) (P16473 whole entry, looked up): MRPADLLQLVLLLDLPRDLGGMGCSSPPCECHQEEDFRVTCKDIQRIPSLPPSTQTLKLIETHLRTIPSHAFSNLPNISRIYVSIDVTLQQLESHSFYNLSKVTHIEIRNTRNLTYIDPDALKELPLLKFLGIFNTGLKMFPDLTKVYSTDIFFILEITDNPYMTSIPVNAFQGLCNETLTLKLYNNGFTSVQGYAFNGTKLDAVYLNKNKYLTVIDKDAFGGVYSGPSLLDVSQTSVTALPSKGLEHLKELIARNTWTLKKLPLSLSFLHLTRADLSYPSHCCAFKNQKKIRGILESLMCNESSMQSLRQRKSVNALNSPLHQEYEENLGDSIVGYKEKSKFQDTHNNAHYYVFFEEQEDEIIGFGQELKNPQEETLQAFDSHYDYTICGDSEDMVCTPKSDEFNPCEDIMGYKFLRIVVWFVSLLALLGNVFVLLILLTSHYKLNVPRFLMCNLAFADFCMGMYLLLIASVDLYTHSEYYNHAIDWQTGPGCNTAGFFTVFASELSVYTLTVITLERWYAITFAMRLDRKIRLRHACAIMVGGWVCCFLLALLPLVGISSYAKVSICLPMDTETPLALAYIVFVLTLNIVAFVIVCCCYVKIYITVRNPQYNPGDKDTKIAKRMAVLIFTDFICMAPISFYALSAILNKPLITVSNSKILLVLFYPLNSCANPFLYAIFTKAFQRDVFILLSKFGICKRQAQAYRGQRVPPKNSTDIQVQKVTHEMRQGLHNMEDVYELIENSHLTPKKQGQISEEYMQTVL
Chain of Estrogen receptor beta (Homo sapiens) (Q92731 whole entry, looked up): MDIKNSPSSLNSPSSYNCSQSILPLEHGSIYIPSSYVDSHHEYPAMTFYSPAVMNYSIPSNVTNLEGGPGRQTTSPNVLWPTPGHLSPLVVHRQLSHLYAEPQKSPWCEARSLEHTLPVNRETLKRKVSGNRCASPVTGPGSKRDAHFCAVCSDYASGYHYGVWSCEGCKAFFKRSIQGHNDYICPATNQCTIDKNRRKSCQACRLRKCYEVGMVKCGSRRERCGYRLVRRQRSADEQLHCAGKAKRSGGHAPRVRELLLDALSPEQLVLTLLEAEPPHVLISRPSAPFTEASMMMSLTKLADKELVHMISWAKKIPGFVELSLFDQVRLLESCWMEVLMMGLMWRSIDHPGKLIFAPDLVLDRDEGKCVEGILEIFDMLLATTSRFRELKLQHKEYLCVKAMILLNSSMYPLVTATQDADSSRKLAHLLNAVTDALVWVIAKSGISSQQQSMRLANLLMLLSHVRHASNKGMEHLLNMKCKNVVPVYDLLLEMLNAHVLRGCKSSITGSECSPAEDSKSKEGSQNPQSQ
Chain of Estrogen receptor (Homo sapiens) (P03372 whole entry, looked up): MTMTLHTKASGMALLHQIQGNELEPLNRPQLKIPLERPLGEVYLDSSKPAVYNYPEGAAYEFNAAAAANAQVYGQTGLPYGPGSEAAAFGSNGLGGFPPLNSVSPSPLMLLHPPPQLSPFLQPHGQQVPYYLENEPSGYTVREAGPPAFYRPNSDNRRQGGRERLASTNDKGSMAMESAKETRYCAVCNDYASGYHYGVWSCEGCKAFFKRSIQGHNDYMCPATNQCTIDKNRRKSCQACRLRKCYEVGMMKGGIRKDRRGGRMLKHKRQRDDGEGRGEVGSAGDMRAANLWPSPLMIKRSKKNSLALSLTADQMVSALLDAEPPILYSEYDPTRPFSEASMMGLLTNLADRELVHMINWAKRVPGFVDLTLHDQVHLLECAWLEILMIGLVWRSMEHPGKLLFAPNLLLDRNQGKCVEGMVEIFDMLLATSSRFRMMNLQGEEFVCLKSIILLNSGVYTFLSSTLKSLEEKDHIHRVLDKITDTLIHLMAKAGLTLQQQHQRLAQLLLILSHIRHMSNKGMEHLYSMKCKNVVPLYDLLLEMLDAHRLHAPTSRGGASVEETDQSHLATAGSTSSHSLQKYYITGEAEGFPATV
Chain of Androgen receptor (Homo sapiens) (P10275 whole entry, looked up): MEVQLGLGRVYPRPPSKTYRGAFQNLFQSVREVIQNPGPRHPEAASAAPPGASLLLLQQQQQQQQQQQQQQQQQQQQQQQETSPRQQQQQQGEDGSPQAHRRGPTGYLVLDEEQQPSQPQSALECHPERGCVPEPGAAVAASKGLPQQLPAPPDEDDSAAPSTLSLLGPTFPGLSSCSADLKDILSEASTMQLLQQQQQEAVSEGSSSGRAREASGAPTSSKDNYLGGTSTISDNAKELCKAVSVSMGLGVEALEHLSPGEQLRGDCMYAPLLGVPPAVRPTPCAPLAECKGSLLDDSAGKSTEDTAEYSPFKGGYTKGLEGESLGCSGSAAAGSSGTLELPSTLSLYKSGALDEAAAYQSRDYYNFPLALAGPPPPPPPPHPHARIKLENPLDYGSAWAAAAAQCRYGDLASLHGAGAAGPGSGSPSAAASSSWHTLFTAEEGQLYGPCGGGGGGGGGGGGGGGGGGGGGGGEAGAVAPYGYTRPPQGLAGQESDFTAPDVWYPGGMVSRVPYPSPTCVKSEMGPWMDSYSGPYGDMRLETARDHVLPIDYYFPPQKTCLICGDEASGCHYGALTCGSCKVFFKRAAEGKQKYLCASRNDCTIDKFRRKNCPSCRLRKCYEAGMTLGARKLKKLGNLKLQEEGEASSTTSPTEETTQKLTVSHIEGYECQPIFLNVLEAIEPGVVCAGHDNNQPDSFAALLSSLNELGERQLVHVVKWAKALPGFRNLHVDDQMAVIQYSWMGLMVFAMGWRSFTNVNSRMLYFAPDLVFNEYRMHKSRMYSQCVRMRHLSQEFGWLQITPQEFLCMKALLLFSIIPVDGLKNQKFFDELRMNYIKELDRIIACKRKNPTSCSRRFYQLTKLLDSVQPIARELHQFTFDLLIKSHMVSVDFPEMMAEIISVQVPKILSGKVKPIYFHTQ

In the case of `CC(C)(C)CC(C)(C)c1ccc(O)cc1`, the Potency entry in assay [1], in assay [2], in assay [7], in [9] and in assay [12] was “inactive” each time. In addition, the call in assay [3] and in assay [11] was inactive. Moreover, the Potency in assay [4] is 61.1 µM (active) and inactive; in assay [5], 48.6 µM (active) and inactive; in assay [6], 15.4 µM (active); in assay [8], 30.6 µM (active) and 33.5 µM (active); in [10] it was 57.7 µM (active) and 33.5 µM (active).

Turning to `Cc1ccc(N)c(C)c1`, the Potency entry in [1], in [2], in assay [13], in [4], in [5] and in [14] was “inactive” in each case. For the same compound, the Potency entry in assay [15], in assay [6], in assay [16], in assay [17], in assay [8] and in assay [10] was “inactive” throughout.

Consider `C=C(C)C(=O)OCCCCOC(=O)C(=C)C`, for which the Potency entry in [1], in assay [2], in assay [13], in assay [4], in assay [5] and in assay [14] was “inactive” throughout. In addition, the Potency entry in [15], in [6], in [16], in assay [17], in [8] and in assay [10] was “inactive” in each case. Further, the Potency result in assay [18] was “inactive”. In addition, the result in [11] was inactive.

As for `CCOC(=O)C1OC1(C)c1ccccc1` (centres undefined), the Potency entry in assay [1], in [2], in assay [13], in assay [4], in assay [5] and in assay [14] was “inactive” throughout. Further, the Potency entry in assay [15], in assay [6], in assay [16], in [17], in assay [7] and in assay [8] was “inactive” each time. In addition, the Potency entry in assay [10] and in [12] was “inactive” throughout. Besides, in assay [11], the compound was called inactive.

For the compound `CCSCc1ccccc1OC(=O)NC`, the Potency result in assay [1], in assay [2], in assay [13], in assay [4], in assay [5] and in assay [14] was “inactive” in each case. The Potency result in [15], in assay [6], in [16], in assay [7], in [8] and in assay [10] was “inactive” in each case. Further, the Potency entry in assay [18] and in [12] was “inactive” in each case. In [11], the result was inactive.

Turning to `CCCCCl`, the Potency entry in assay [1], in assay [2], in [13], in assay [4], in assay [5] and in [14] was “inactive” throughout. Also, the Potency entry in assay [15], in assay [6], in [7], in assay [8], in [10] and in [12] was “inactive” in each case. For the same compound, the compound was called inactive in assay [3] and in [11].

On to `NNCCO`, for which the Potency entry in assay [1], in assay [2], in assay [13], in [4], in assay [5] and in assay [14] was “inactive” throughout. In addition, the Potency entry in [15], in assay [6], in assay [17], in assay [7], in assay [8] and in [10] was “inactive” in each case. Besides, the Potency entry in assay [18] and in assay [12] was “inactive” in each case. In assay [11], the compound was classed as inactive.

Consider `CCCCOC(=O)CCC(=O)OCCCC`, for which the Potency result in assay [1], in assay [2], in assay [13], in [4], in assay [5] and in assay [14] was “inactive” each time. The Potency result in assay [15], in [6], in assay [16], in assay [17], in [7] and in assay [10] was “inactive” each time. The Potency result in assay [12] is “inactive”. Further, the call in assay [11] was inactive.

`CC[N+]1(CCOC(=O)C(O)(c2ccccc2)c2ccccc2)CCCCC1`: the Potency entry in [1], in assay [2], in [13], in assay [4], in [5] and in [14] was “inactive” in each case. Further, the Potency result in assay [15], in assay [6], in assay [8], in [10], in assay [18] and in [12] was “inactive” in each case. Moreover, the compound was classed as inactive in assay [3] and in assay [11].

For the compound `CCOC(=O)c1cncn1C(C)c1ccccc1` (centres undefined), the Potency result in [1], in assay [2], in assay [13], in assay [4], in assay [5] and in [15] was “inactive” in each case. Also, the Potency entry in assay [6], in assay [7], in [8], in assay [10], in assay [18] and in [12] was “inactive” each time. In addition, the call in assay [3] and in assay [11] was inactive.
